PubChem BioAssay AID602449 (Sanford-Burnham Center for Chemical Genomics, 2012)
Hit rate of the full screen: of about 360,000 compounds, about 5,000 (1.4%) were called active.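 How the source made its calls: active means inhibition of 50% or more, scaled per plate between neutral and stimulator controls; inactive means the rest.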 The list comes from a sample in which actives are over-represented; it also holds similar structures and randomly drawn compounds.

Experiment: mitochondrial permeability transition pore inhibitors, primary screen, biochemical, isolated mouse mitochondria, absorbance (AID 602449);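 further: 0% = DMSO wells given calcium and 100% = 1 mM EGTA wells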
Details: Ca2+ swelling absorbance, 30 min, at 10 µM, active compounds read high

| SMILES | inhibition |
| --- | --- |
| O=C(CN(Cc1ccccc1)C(=O)c1ccc2c(c1)OCCO2)NCc1ccc2c(c1)OCO2 | -5.6% (inactive) |
| CCCCn1c(N)c(N(CC(C)C)C(=O)c2cccc(S(=O)(=O)N3CC(C)OC(C)C3)c2)c(=O)[nH]c1=O (stereo unspecified) | 6.1% (inactive) |
| CC1(c2ccc3ccccc3c2)NC(=O)NC1=O (stereo unspecified) | 0.6% (inactive) |
| COc1ccc(CC(=O)N[C@@H](CCSC)c2nc3ccccc3[nH]2)cc1 | -1.3% (inactive) |
| CC(C)S(=O)(=O)c1csc(NC(=O)Nc2ccc(Cl)cc2)c1Cl | 88.8% (active) |
| CC1=C(C(=O)N(C)C)CC(CC(=O)NCCc2ccccn2)C(=O)N1CCC1=CCCCC1 (stereo unspecified) | -0.3% (inactive) |
| O=C(Nc1ccccc1)Nc1nc2ccccc2s1 | 96.5% (active) |
| Cc1c(C(=O)NCC2CC2)sc(=O)n1Cc1cccc(F)c1 | -2.3% (inactive) |
| Cc1nc2c(OCC(=O)C(C)(C)C)cccn2c1N(C)Cc1cccs1 | 2.6% (inactive) |
| Cn1c(-c2sccc2OCc2cccc(C(F)(F)F)c2)n[nH]c1=S | 0.2% (inactive) |
| CCCOc1ccc(C(=O)C(CCC(CNCC)C(=O)c2ccc(OCCC)cc2)CNCC)cc1 (stereo unspecified) | 73.6% (active) |
| CCc1nccn1S(=O)(=O)c1cccc([N+](=O)[O-])c1 | 0.1% (inactive) |
| Cc1cc(C(=O)CSc2nc(N)cc(=O)[nH]2)c(C)n1CCc1ccc(Cl)cc1 | -9% (inactive) |
| CC1CCC(NC(=O)CN(C)S(=O)(=O)c2ccc3c(c2)c(=O)n(C)c(=O)n3C)CC1 (stereo unspecified) | -2.1% (inactive) |
| COc1cccc(NC(=O)Cn2cnc3sc(C)c(S(=O)(=O)N4CCN(C)CC4)c3c2=O)c1 | 0.8% (inactive) |
| CCCCNC(=S)NNC(=O)c1cc(C)on1 | -1.2% (inactive) |
| CCCCOC(=O)c1[nH]c(C)c(C(=O)OC)c1C | 1.6% (inactive) |
| Cc1cccc(C(=O)OCC(=O)NC(C)C2CC3CCC2C3)c1O (stereo unspecified) | 0.9% (inactive) |
| CSc1ncccc1C(=O)Nc1nc2ccc(F)cc2s1 | 5.6% (inactive) |
| O=C(CN1CCC(NC(=O)Nc2ccccc2)CC1)Nc1cccc([N+](=O)[O-])c1 | -0.8% (inactive) |
| O=C(Nc1cccc(S(=O)(=O)Nc2ccc(Cl)cc2)c1)c1ccc2c(c1)OCCO2 | 77.8% (active) |

| SMILES | inhibition |
| --- | --- |
| O=C(c1ccc(N2CCCC2=O)cc1)N1CCN(c2ccc(C(F)(F)F)cc2[N+](=O)[O-])CC1 | 74.9% (active) |
| CC1(c2ccc3ccccc3c2)NC(=O)N(CC(N)=O)C1=O (stereo unspecified) | 1% (inactive) |
| Cc1ccc(S(=O)(=O)N2CCOCC2)cc1NC(=O)COC(=O)c1cnccn1 | -1% (inactive) |
| COc1cccc(NC(=O)Nc2nnc(N3CCCCC3C)s2)c1 (stereo unspecified) | 0.5% (inactive) |
| COc1ccccc1N(CC(=O)Nc1ccc(C(F)(F)F)cc1)S(C)(=O)=O | -0.2% (inactive) |
| O=C(NC(Nc1nc2ccc([N+](=O)[O-])cc2s1)(C(F)(F)F)C(F)(F)F)c1ccccc1 | 93.7% (active) |
| ONC(=Nc1ccc(Cl)cc1)c1ccccc1Cl | 1% (inactive) |
| O=C(CNCCC1=CCCCC1)Nc1ccccc1N1CCCCCC1 | 11.6% (inactive) |
| Cc1cccc(OCCNC(=O)CSc2ccc(C(F)(F)F)cc2[N+](=O)[O-])c1 | 80.1% (active) |
| CN(NS(=O)(=O)c1cccs1)c1ncc(C(F)(F)F)cc1Cl | 2.5% (inactive) |
| CN(C)C(=O)c1cc(Br)ccc1Cl | 1.1% (inactive) |
| CCN1CCC2(CC1)N=C(c1ccc(F)cc1)C(=S)N2C(=O)c1ccc(C)cc1 | -2.8% (inactive) |
| CCCNC(=O)CN(Cc1ccccc1F)S(=O)(=O)c1ccc(C)cc1 | 1.8% (inactive) |
| CC1CCN(C2=NC(=O)/C(=C/c3cn[nH]c3-c3ccccc3)S2)CC1 | 0.6% (inactive) |
| COc1ccc(OC)c(C(O)c2ncc(-c3cccc(C(F)(F)F)c3)[nH]2)c1 (stereo unspecified) | 1% (inactive) |
| Cc1cc(OCCCC(=O)NCCN2C(=O)S/C(=C\c3cccnc3)C2=O)ccc1Cl | 84.3% (active) |
| CC(Oc1ccc(-c2ccccc2)c(F)c1)c1ccn(S(=O)(=O)c2cccc3ccccc23)n1 (stereo unspecified) | 1% (inactive) |
| COc1ccc(CN(Cc2ccco2)S(=O)(=O)c2ccc(S(=O)(=O)N3CCCC3)cc2)cc1 | 11.4% (inactive) |
| O=C1CCCN1CCCNC(=S)Nc1ccc(F)c(Cl)c1 | 96.1% (active) |
| COc1ccc(NC(=O)COC(=O)C2COc3ccccc3O2)cc1 (stereo unspecified) | -0.6% (inactive) |
| CN(C)CCN=c1cc(-c2ccccc2)oc2ccc(Cl)cc12 | 3% (inactive) |

| SMILES | inhibition |
| --- | --- |
| COc1ccc(S(=O)(=O)Nc2cccnc2)c(Cl)c1Cl | 0.5% (inactive) |
| CCCCOc1ccc(CSC(=N)N)cc1[N+](=O)[O-] | 112% (active) |
| CCCN1C2=C(C(=O)CCC2)C(c2ccc(O)c(Br)c2)C2=C1CCCC2=O | 0.7% (inactive) |
| S=C(Nc1ccccc1)Nc1ccc2ccccc2c1 | 67.5% (active) |
| CCc1ccc(CN(C)C(C)C(=O)Nc2ccc(S(=O)(=O)N3CCCC3)cc2)cc1 (stereo unspecified) | 0.2% (inactive) |
| S=C(NCC1COc2ccccc2O1)Nc1ccc(Br)cc1 (stereo unspecified) | 91.4% (active) |
| CCCC(C)C(=O)OCC(=O)Nc1c(Br)cc(C)cc1Br (stereo unspecified) | -0.2% (inactive) |
| CCN(C(=O)CSc1nnc(-c2ccc(OC(F)F)cc2)n1N)C1CCS(=O)(=O)C1 (stereo unspecified) | -1.1% (inactive) |
| Cc1c(Cl)cccc1NC(=O)[C@@]1(CC(=O)O)CC(/C=C/c2ccccc2)=NO1 | -0.3% (inactive) |
| COc1cccc(C(=O)Nc2nnc(S(=O)(=O)N3CCOCC3)s2)c1 | -1% (inactive) |
| CC1(C)C2CC=C(/C=N/NC(=O)C3CC3)C1C2 (stereo unspecified) | -1.7% (inactive) |
| Cc1nc(-c2nnc(SCC(=O)Nc3cc(C(F)(F)F)cc(C(F)(F)F)c3)n2C)cs1 | 4.6% (inactive) |
| CC(=O)c1cccc(NC(=O)[C@@H](NC(N)=O)C(C)C)c1 | 0.5% (inactive) |
| CCC(C)N1C(=O)S/C(=C/c2ccc(Sc3nc4ccccc4[nH]3)o2)C1=O (stereo unspecified) | 91.9% (active) |
| COc1cc(OC)cc(-c2c(-c3cccs3)c3cc(-c4ccc(OC)nc4)ccc3n2C)c1 | -0.4% (inactive) |
| CCOC(=O)Cn1c2c(c(-c3ccccc3OC)cc1=O)CCCC2 | -1.1% (inactive) |
| O=C(COc1ccc(NC(=O)c2ccccc2[N+](=O)[O-])cc1)c1ccc(F)cc1 | -1.1% (inactive) |
| CS(=O)(=O)N(CC(=O)N1CCOCC1)c1cccc(Cl)c1Cl | -0.3% (inactive) |
| O=C(COC(=O)c1cnccn1)Nc1ccc(Cl)cc1C(F)(F)F | -0.1% (inactive) |
